25 compounds from PubChem BioAssay (NCATS) can be followed below.

Several values for one entry are separate records, joined by “and”; a condition that tells them apart may be missing. Equal entries are not always repeated. Records with an inconclusive call do not appear. Some compounds were tested as several samples or in several runs, with calls that do not always agree. Activity calls are given as the source filed them. The call rests on the fitted dose curve; in most records, active means well fitted curve in the direction sought with a large enough effect; inconclusive means small, poorly fitted or top-dose-only effect, or another doubt; inactive means no such curve, though single readings can be large; an effect the other way counts as inactive or inconclusive.

System in one assay: not listed separately
Nature of the assay: Cellular Toxicity (caspase-3) SK-N-SH (AID 661). As to conditions: SK-N-SH caspase-3 activation, qHTS, DMSO as zero, staurosporine as full; series mostly up to 91.7 µM; caspase-3 activation: at the top concentration. Put shortly: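 SK-N-SH human neuroblastoma cells (1500/well) were treated with compounds for 16 hr at 37 °C in complete medium; caspase 3/7 activity was read by Caspase-Glo luminescence. AC50 came from Hill fits of data normalized to DMSO and 10 uM staurosporine.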
As to `CCNc1nc(Cl)nc(NC(C)C)n1`, the “caspase-3 activation” value was 0.698% (inactive).
Still for that read-out and setting: then `CCOCN(C(=O)CCl)c1c(C)cccc1CC`, with 8.77% (inactive).
Take `ClC(Cl)=C(c1ccc(Cl)cc1)c1ccc(Cl)cc1`: the compound was classed as inactive.
As to `ClC1=C(Cl)C2(Cl)C3C4C=CC(C4)C3C1(Cl)C2(Cl)Cl` (configuration not stated), the “caspase-3 activation” value was 15.3% (inactive).
Regarding `O=C(O)COc1ccc(Cl)cc1Cl`, the call was inactive.
On to `COC(=O)NC(=S)Nc1ccccc1NC(=S)NC(=O)OC`, for which the “caspase-3 activation” value was -1.67% (inactive).
Regarding `c1ccc(N=Nc2ccccc2)cc1`, the “caspase-3 activation” value was -1.33% (inactive).
On the same count and under the same terms, then `CCc1cccc(CC)c1N(COC)C(=O)CCl`, with 3.03% (inactive).

System in another assay: not listed separately
In words: Cellular Toxicity (caspase-3) H-4-II-E (AID 663).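 Further: cells exposed to compound for 16 hr before readout.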 As to conditions: H-4-II-E rat hepatoma, scaled: DMSO 0%, 100 µM tamoxifen 100%; series mostly up to 92.2 µM; caspase-3 activation: at the top concentration. Put shortly: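 Luminescence from caspase-cleaved aminoluciferin substrate, read 20 min after reagent addition, reports caspase 3/7 activation in rat H-4-II-E cells after 16 hr compound exposure. Normalized to DMSO (basal) and 100 uM tamoxifen (100%); AC50 from Hill fits.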
In the case of `CCNc1nc(Cl)nc(NC(C)C)n1`, the “caspase-3 activation” value was -0.312% (inactive).
Still for that read-out and setting: then `CCOCN(C(=O)CCl)c1c(C)cccc1CC`, with 2.87% (inactive); and `O=S1OCC2C(CO1)C1(Cl)C(Cl)=C(Cl)C2(Cl)C1(Cl)Cl` (configuration not stated), with 24.3% (inactive); and `ClC1=C(Cl)C2(Cl)C3C(Cl)C=CC3C1(Cl)C2(Cl)Cl` (configuration not stated), with -0.916% (inactive).
On to `CNC(=O)O/N=C/C(C)(C)SC`, for which the “caspase-3 activation” value was -0.0377% (inactive).
The same measure, in the same setting: then `CCc1cccc(CC)c1N(COC)C(=O)CCl`, with -1.23% (inactive).

System in the next assay: not listed separately
In words: Cellular Toxicity (caspase-3) Hek293 (AID 664).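 Further: cells exposed to compound for 16 h at 37 °C before readout.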 As to conditions: HEK293 caspase-3 activation, DMSO = 0%, 100 µM tamoxifen = 100%; series mostly up to 92.2 µM; caspase-3 activation: at the top concentration. The method, boiled down:
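HEK293 cells were exposed to compounds in complete medium for 16 hr at 37 °C, then caspase-3/7 activity was read by Caspase-Glo 3/7 luminescence after 20 min at room temperature. Data normalized to DMSO and 100 uM tamoxifen; AC50 from Hill fits.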
Regarding `CCNc1nc(Cl)nc(NC(C)C)n1`, the “caspase-3 activation” value was 0.178% (inactive).
Still for that read-out and setting: then `CCOCN(C(=O)CCl)c1c(C)cccc1CC`, with 4.25% (inactive); and `C=CCc1ccc(OC)cc1`, with -1.6% (inactive).
As for `CNC(=O)O/N=C/C(C)(C)SC`, the “caspase-3 activation” value is 0.42% (inactive).
On the same count and under the same terms, then `CCc1cccc(CC)c1N(COC)C(=O)CCl`, with 2.46% (inactive).

System in a further assay: not listed separately
In words: Cellular Toxicity (caspase-3) N2a (AID 665).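 Further: compound exposure lasted 16 h at 37 °C before readout.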 As to conditions: N2a cells, luminescence, normalized: DMSO 0%, 10 µM staurosporine 100%; at 92.2 µM (top of the series). Put shortly:
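Mouse N2a neuroblastoma cells (1500/well) were treated with compounds for 16 h at 37 °C, then caspase-3/7 activity was read by Caspase-Glo luminescence after 1 h at room temperature. Data were normalized to DMSO and 10 uM staurosporine; AC50 from Hill fits.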
Turning to `COC(=O)NC(=S)Nc1ccccc1NC(=S)NC(=O)OC`, the caspase-3 activation is 0.433% (inactive).
Still for that read-out and setting: for `O=S1OCC2C(CO1)C1(Cl)C(Cl)=C(Cl)C2(Cl)C1(Cl)Cl` (configuration not stated) the value was 12.4% (inactive); for `CCc1cccc(CC)c1N(COC)C(=O)CCl`, 4.56% (inactive).

System in the next assay: not listed separately
In words: Cellular Toxicity (caspase-3) NIH 3T3 (AID 666). As to conditions: NIH 3T3 caspase-3 activation, apoptosis/toxicity, 0% DMSO, 100% is 100 µM tamoxifen; series mostly up to 92.2 µM; caspase-3 activation: at the top concentration. Put shortly:
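Mouse NIH 3T3 fibroblasts (1000 cells/well) were treated with compound for 16 hr at 37°C in complete medium; caspase-3/7 activity was read by Caspase-Glo luminescence. Normalized to DMSO and 100 uM tamoxifen; AC50 from Hill fits.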
Regarding `CCNc1nc(Cl)nc(NC(C)C)n1`, the “caspase-3 activation” value was -1.84% (inactive).
As to `ClC1=C(Cl)C2(Cl)C3C4CC(C5OC45)C3C1(Cl)C2(Cl)Cl` (configuration not stated), the “caspase-3 activation” value was -2.39% (inactive).
Still for that read-out and setting: then `CCOCN(C(=O)CCl)c1c(C)cccc1CC`, with -9.78% (inactive).
With `ClC(Cl)=C(c1ccc(Cl)cc1)c1ccc(Cl)cc1`, the compound was called inactive.
`ClC1=C(Cl)C2(Cl)C3C4C=CC(C4)C3C1(Cl)C2(Cl)Cl` (configuration not stated): the “caspase-3 activation” value was 4.86% (inactive).
Consider `O=C(O)COc1ccc(Cl)cc1Cl`, for which the result was inactive.
`COC(=O)NC(=S)Nc1ccccc1NC(=S)NC(=O)OC`: the “caspase-3 activation” value is -3.77% (inactive).
On the same count and under the same terms, then `C/C=C/c1ccc2c(c1)OCO2`, with 3.82% (inactive); and `COP(=S)(OC)Oc1ccc([N+](=O)[O-])cc1`, with 0.137% (inactive).
With `O=S1OCC2C(CO1)C1(Cl)C(Cl)=C(Cl)C2(Cl)C1(Cl)Cl` (configuration not stated), the “caspase-3 activation” value was 1.27% (inactive).
On the same count and under the same terms, for `C=CCc1ccc(OC)cc1` the value was -2.65% (inactive); for `ClC1=C(Cl)C2(Cl)C3C(Cl)C=CC3C1(Cl)C2(Cl)Cl` (configuration not stated), -3.15% (inactive).
As to `CNC(=O)O/N=C/C(C)(C)SC`, the “caspase-3 activation” value was -2.78% (inactive).
The same measure, in the same setting: for `c1ccc(N=Nc2ccccc2)cc1` the value was -5.66% (inactive).
Same read-out and setting: then `CCc1cccc(CC)c1N(COC)C(=O)CCl`, with -6.23% (inactive).

System in a further assay: not listed separately
Nature of the assay: Cellular Toxicity (caspase-3) Renal Proximal Tubule (AID 667).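 Further: cells exposed to compound for 16 hours at 37 °C before detection.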 As to conditions: renal proximal tubule cells; at 91.7 µM (top of the series), primary cells freshly taken from rat, solvent-only wells 0%, staurosporine 100% unless noted. The method, boiled down:
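Caspase-Glo 3/7 read-out, rat primary kidney proximal tubule cells. Compound exposure 16 h, 37 °C; detection after 1 h at RT. Activity scaled to DMSO and 10 uM staurosporine.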
With `CCNc1nc(Cl)nc(NC(C)C)n1`, the caspase-3 activation is -3.87% [at 91.7 µM] (inactive).
The same measure, in the same setting: for `CCOCN(C(=O)CCl)c1c(C)cccc1CC` the value was 0.858% (inactive); for `ClC(Cl)=C(c1ccc(Cl)cc1)c1ccc(Cl)cc1`, -10.4% [at 91.7 µM] (inactive) and -6.37% [at 91.7 µM] (inactive).
Same read-out and setting: for `ClC1=C(Cl)C2(Cl)C3C4C=CC(C4)C3C1(Cl)C2(Cl)Cl` (configuration not stated) the value was -0.505% [at 91.7 µM] (inactive); for `COC(=O)NC(=S)Nc1ccccc1NC(=S)NC(=O)OC`, -3.02% (inactive); for `COP(=S)(OC)Oc1ccc([N+](=O)[O-])cc1`, -6.77% [at 91.7 µM] (inactive).
Regarding `O=S1OCC2C(CO1)C1(Cl)C(Cl)=C(Cl)C2(Cl)C1(Cl)Cl` (configuration not stated), the caspase-3 activation was 8.37% [at 91.7 µM] (inactive).
Still for that read-out and setting: for `C=CCc1ccc(OC)cc1` the value was 1.25% [at 91.7 µM] (inactive).
Regarding `ClC1=C(Cl)C2(Cl)C3C(Cl)C=CC3C1(Cl)C2(Cl)Cl` (configuration not stated), the caspase-3 activation is 2.29% (inactive).
Same read-out and setting: for `CCc1cccc(CC)c1N(COC)C(=O)CCl` the value was 1.3% (inactive).

For a further assay, the target named is Cytochrome P450 3A4 (Homo sapiens) (UniProt P08684). Nature of the assay: qHTS Assay for Inhibitors and Substrates of Cytochrome P450 3A4 (AID 884). Further: nearly all actives have a fitted effect of over 50% in size. Further: potency means the concentration at half of the fitted maximal effect. On activity change, negative = inhibition: on the % scale 0 is the no-effect control and ±100 the full control effect. As to conditions: recombinant CYP3A4, Luciferin-PPXE luminescence; series mostly up to 57.1 µM; activity change, negative = inhibition: at the top concentration. The method, boiled down: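 20 nM human CYP3A4 with 25 uM Luciferin-PPXE (at KM) in 200 mM KPO4, preincubated 10 min with compound; NADPH regeneration started a 60 min RT reaction. Luciferin detected by luminescence, normalized to 57 uM ketoconazole as full inhibition.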
Cytochrome P450 3A4 (Homo sapiens), sequence (P08684 whole entry, looked up): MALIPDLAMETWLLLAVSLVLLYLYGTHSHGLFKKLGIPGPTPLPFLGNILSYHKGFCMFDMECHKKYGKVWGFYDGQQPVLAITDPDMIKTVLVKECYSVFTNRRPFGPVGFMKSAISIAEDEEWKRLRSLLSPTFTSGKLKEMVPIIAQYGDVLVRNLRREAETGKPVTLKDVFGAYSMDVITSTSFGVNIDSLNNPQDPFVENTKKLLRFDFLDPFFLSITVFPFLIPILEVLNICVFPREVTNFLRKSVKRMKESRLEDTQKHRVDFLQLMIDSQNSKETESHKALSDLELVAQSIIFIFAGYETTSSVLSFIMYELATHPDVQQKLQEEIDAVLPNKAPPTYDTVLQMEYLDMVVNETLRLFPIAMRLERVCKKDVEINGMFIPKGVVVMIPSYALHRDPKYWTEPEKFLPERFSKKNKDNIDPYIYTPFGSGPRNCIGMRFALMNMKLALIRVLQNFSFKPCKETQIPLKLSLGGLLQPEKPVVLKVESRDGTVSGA
Take `N#Cc1ccc(CN2CC[C@@]3(CCCN(C(=O)Oc4ccccc4)C3)C2)cc1`: the Potency was 7.94 µM (active).
As to `O=C(Nc1cccc(F)c1)N1CC2(CCN(C(=O)Oc3ccccc3)CC2)C1`, the “activity change, negative = inhibition” value was 114% (inactive).
The same measure, in the same setting: for `CCOCN(C(=O)CCl)c1c(C)cccc1CC` the value was 69% (inactive).
On to `ClC(Cl)=C(c1ccc(Cl)cc1)c1ccc(Cl)cc1`, for which the Potency entry is “inactive and 7.94 µM (active)”.
`ClC1=C(Cl)C2(Cl)C3C4C=CC(C4)C3C1(Cl)C2(Cl)Cl` (configuration not stated): the Potency was 3.16 µM (active).
The same measure, in the same setting: for `Cc1ccccc1-c1cncnc1NCCc1cnc[nH]1` the value was 0.631 µM (active); for `O=C(O)COc1ccc(Cl)cc1Cl`, “inactive”.
`N#Cc1ccc(CN2CCC3(CC2)CCN(C(=O)Oc2ccccc2)CC3)cc1`: the “activity change, negative = inhibition” value was 134% (inactive).
Regarding `COP(=S)(OC)Oc1ccc([N+](=O)[O-])cc1`, the Potency was 3.98 µM (active).
In the case of `ClC1=C(Cl)C2(Cl)C3C(Cl)C=CC3C1(Cl)C2(Cl)Cl` (configuration not stated), the Potency is 10 µM (active).
On to `CNC(=O)O/N=C/C(C)(C)SC`, for which the “activity change, negative = inhibition” value was -2.98% (inactive).
Regarding `c1ccc(N=Nc2ccccc2)cc1`, the Potency entry was “inactive”.
As to `CCc1cccc(CC)c1N(COC)C(=O)CCl`, the “activity change, negative = inhibition” value is -4.95% (inactive).

The target is the same in another assay. In words: qHTS Assay for Activators of Cytochrome P450 3A4 (AID 885). Further: nearly all actives have a fitted effect of over 65% in size. Further: potency means the concentration at half of the fitted maximal effect. As to conditions: recombinant CYP3A4, Luciferin-PPXE luminescence, 60 min; series mostly up to 57.1 µM; activity change, positive = activation: at the top concentration. The method, boiled down: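 Human CYP3A4 (20 nM) with Luciferin-PPXE at 25 uM (its KM) in 200 mM KPO4; 10 min compound preincubation, then NADPH regeneration and 60 min reaction at RT. Luciferin read by luminescence; normalized to 57 uM ketoconazole full inhibition.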
In general terms: In qHTS, concentration-response curves come from the screen itself.
For `N#Cc1ccc(CN2CC[C@@]3(CCCN(C(=O)Oc4ccccc4)C3)C2)cc1`, the “activity change, positive = activation” value is -69.7% (inactive).
In the case of `O=C(Nc1cccc(F)c1)N1CC2(CCN(C(=O)Oc3ccccc3)CC2)C1`, the Potency is 12.6 µM (active).
Consider `CN1CC[C@@]2(CCCN(C(=O)c3ccco3)C2)C1`, for which the “activity change, positive = activation” value is -38.1% (inactive).
Same read-out and setting: then `ClC(Cl)=C(c1ccc(Cl)cc1)c1ccc(Cl)cc1`, with -86.4% (inactive).
Same read-out and setting: then `c1cnc(N2CC[C@@]3(CCCNC3)C2)nc1`, with -41.7% (inactive); and `ClC1=C(Cl)C2(Cl)C3C4C=CC(C4)C3C1(Cl)C2(Cl)Cl` (configuration not stated), with -102% (inactive).
Turning to `COc1ccccc1CN1CC[C@@]2(CCCN(C(=O)Oc3ccccc3)C2)C1`, the “activity change, positive = activation” value is -37.8% (inactive).
Still for that read-out and setting: for `O=C(Nc1cccc(F)c1)N1CC[C@@]2(CCCN(C(=O)Oc3ccccc3)C2)C1` the value was -40.2% (inactive); for `Cc1ccccc1-c1cncnc1NCCc1cnc[nH]1`, -105% (inactive); for `C/C=C/c1ccc2c(c1)OCO2`, -39.9% (inactive).
Take `N#Cc1ccc(CN2CCC3(CC2)CCN(C(=O)Oc2ccccc2)CC3)cc1`: the Potency is 15.8 µM (active).
As to `COP(=S)(OC)Oc1ccc([N+](=O)[O-])cc1`, the “activity change, positive = activation” value is -102% (inactive).
Still for that read-out and setting: then `CS(=O)(=O)N1CCC2(CC1)CN(Cc1ccncc1)C2`, with -30.6% (inactive); and `O=S1OCC2C(CO1)C1(Cl)C(Cl)=C(Cl)C2(Cl)C1(Cl)Cl` (configuration not stated), with -36.9% (inactive); and `C=CCc1ccc(OC)cc1`, with -31.5% (inactive).
On the same count and under the same terms, then `c1ccc(N2CC[C@@]3(CCCNC3)C2)nc1`, with -56.2% (inactive).
Consider `ClC1=C(Cl)C2(Cl)C3C(Cl)C=CC3C1(Cl)C2(Cl)Cl` (configuration not stated), for which the Potency result is “inactive”.
